About 79,000 compounds went through this panel and 15% of them were active in at least one assay; those are over-represented in the sample as a whole. The source made the active and inactive calls. No stated cut-off is given here; in the data, active means growth inhibition above about 70%; inactive means the rest.
What was measured:
[1] = NCI Yeast Anticancer Drug Screen. Data for the rad52 strain (AID 147);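 further: 0% = growth of vehicle-treated control cultures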; conditions: S. cerevisiae rad52 mutant growth inhibition, active compounds read high
Method in brief: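 Genetically altered yeast (DNA damage repair defect) treated with compound; inhibition calculated relative to vehicle.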

[2] = NCI Yeast Anticancer Drug Screen. Data for the wt1 strain (AID 149);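 further: 0% = growth of vehicle-treated wt1 cultures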; conditions: S. cerevisiae wt1 strain (SPY 50644) growth inhibition, active compounds read high
Method in brief: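 Yeast wt1 strain exposed to compounds; growth inhibition measured relative to vehicle-treated controls.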

[3] = NCI Yeast Anticancer Drug Screen. Data for the rad50EPP+ strain (AID 151);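 further: 0% = growth of vehicle-treated control cultures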; conditions: S. cerevisiae rad50 mutant strain, active compounds read high
Method in brief: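 Strain rad50EPP+; compound exposure; % growth inhibition vs vehicle.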

[4] = NCI Yeast Anticancer Drug Screen. Data for the mgt1 strain (AID 153); conditions: S. cerevisiae mgt1 mutant growth inhibition, active compounds read high
Method in brief: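 Read-out: yeast growth inhibition vs vehicle control. Strain mgt1, drawn from a panel altered in DNA damage repair or cell cycle control.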

[5] = NCI Yeast Anticancer Drug Screen. Data for the rad50 strain (AID 155);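 further: 0% = growth of vehicle-only cultures of the same strain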; conditions: S. cerevisiae rad50 strain growth inhibition, active compounds read high
Method in brief: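 Yeast carrying a defined DNA repair defect were exposed to test compounds, and growth was compared with vehicle-treated controls to give percent inhibition.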

[6] = NCI Yeast Anticancer Drug Screen. Data for the mec2-1 strain (AID 157); conditions: S. cerevisiae mec2-1 strain, active compounds read high
Method in brief: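 Cells of the genetically defined mec2-1 yeast strain are incubated with test compound. Inhibition of growth is calculated against vehicle-treated controls.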

[7] = NCI Yeast Anticancer Drug Screen. Data for the rad14 strain (AID 159);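 further: 0% = growth of vehicle-treated control cultures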; conditions: S. cerevisiae rad14 strain growth inhibition, active compounds read high
Method in brief: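 Yeast cells carrying a defined DNA-repair defect were exposed to compounds, and growth inhibition was calculated relative to vehicle-treated control cultures.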

[8] = NCI Yeast Anticancer Drug Screen. Data for the CLN2oe strain (AID 163);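 further: 0% = growth of vehicle-only control cultures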; conditions: S. cerevisiae CLN2oe strain, active compounds read high
Method in brief: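 Strain altered in cell-cycle control, incubated with compound; growth compared to solvent-treated controls.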

[9] = NCI Yeast Anticancer Drug Screen. Data for the cln2 rad14 strain (AID 165);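 further: 0% = growth equal to vehicle treated cultures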; conditions: S. cerevisiae cln2 rad14 strain, active compounds read high
Method in brief: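 The screen exposed genetically defined yeast (cln2 rad14) to test compounds and scored growth inhibition relative to vehicle-treated controls.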

[10] = NCI Yeast Anticancer Drug Screen. Data for the bub3 strain (AID 167); conditions: S. cerevisiae bub3 mutant strain, active compounds read high
Method in brief: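 Compounds were applied to a genetically altered yeast strain carrying a cell-cycle control defect. Growth inhibition was scored against vehicle-treated controls.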

[11] = NCI Yeast Anticancer Drug Screen. Data for the wt2 strain (AID 169);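 further: 0% = growth of vehicle-treated yeast cultures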; conditions: S. cerevisiae wt2 strain growth inhibition, active compounds read high
Method in brief: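 Steps: yeast strain treated with compound; growth recorded; inhibition calculated relative to cultures given vehicle alone.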

[12] = NCI Yeast Anticancer Drug Screen. Data for the mlh1 strain (AID 171);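 further: 0% = growth of vehicle-treated control cultures of the same strain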; conditions: S. cerevisiae mlh1 strain growth inhibition, active compounds read high
Method in brief: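 Yeast screen: mutant strain plus compound, growth scored against vehicle control wells.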

[13] = NCI Yeast Anticancer Drug Screen. Data for the sgs1 strain (AID 173);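 further: 0% = growth of vehicle-only control cultures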; conditions: S. cerevisiae sgs1 mutant, active compounds read high
Method in brief: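 Inhibition of yeast growth served as the measure. The mutant strain was treated with each compound, and growth was normalised to cultures receiving vehicle alone.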

[14] = NCI Yeast Anticancer Drug Screen. Data for the mlh1 rad18 strain (AID 175); conditions: S. cerevisiae mlh1 rad18 strain growth inhibition, active compounds read high
Method in brief: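 Compound-treated yeast growth, normalised to vehicle controls. Strain bears defined DNA repair mutations.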

[15] = NCI Yeast Anticancer Drug Screen. Data for the rad18 strain (AID 177); conditions: S. cerevisiae rad18 mutant growth inhibition, active compounds read high
Method in brief: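 Inhibition values reflect reduced yeast growth compared with vehicle-treated controls, using a strain engineered with a DNA damage repair defect.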

[16] = NCI Yeast Anticancer Drug Screen. Data for the sgs1 mgt1 strain (AID 161);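 further: 0% = growth of cultures given vehicle only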; conditions: S. cerevisiae sgs1 mgt1 strain, active compounds read high
Method in brief: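 Test agents were incubated with a DNA-repair-mutant yeast strain. Growth was then read and compared against vehicle-treated controls.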

[17] = at 5.0 µM (retest, dose inferred, filed as 0.5)
[18] = at 50.0 µM (retest, dose inferred, filed as 5.0)

Measured: growth inhibition

CCOc1ccccc1N=Cc1c2ccccc2cc2ccccc12
active: [1]; at 11.0 µM 98% | [1]; at 33.0 µM 99% | [1]; at 100.0 µM 99% | [2]; at 11.0 µM 95% | [2]; at 33.0 µM 97% | [2]; at 100.0 µM 95% | [3]; at 33.0 µM 90% | [3]; at 100.0 µM 89% | [4]; at 3.7 µM 75% | [4]; at 11.0 µM 97% | [4]; at 33.0 µM 98% | [4]; at 100.0 µM 98% | [5]; at 11.0 µM 97% | [5]; at 33.0 µM 98% | [5]; [18] 98% | [5]; at 50.0 µM 88.8% | [5]; at 100.0 µM 97% | [6]; at 11.0 µM 98% | [6]; at 33.0 µM 98% | [6]; [18] 99% | [6]; at 50.0 µM 90.8% | [6]; at 100.0 µM 98% | [7]; at 3.7 µM 74% | [7]; at 11.0 µM 98% | [7]; at 33.0 µM 98% | [7]; at 100.0 µM 98% | [8]; at 11.0 µM 97% | [8]; at 33.0 µM 98% | [8]; at 100.0 µM 97% | [9]; [18] 98% | [10]; at 11.0 µM 96% | [10]; at 33.0 µM 98% | [10]; [18] 99% | [10]; at 50.0 µM 89.9% | [10]; at 100.0 µM 97% | [11]; at 11.0 µM 96% | [11]; at 33.0 µM 98% | [11]; at 100.0 µM 97% | [12]; at 11.0 µM 97% | [12]; at 33.0 µM 98% | [12]; at 100.0 µM 97% | [13]; at 11.0 µM 96% | [13]; at 33.0 µM 97% | [13]; at 100.0 µM 96% | [14]; [18] 98% | [14]; at 50.0 µM 86.5% | [15]; at 11.0 µM 97% | [15]; at 33.0 µM 98% | [15]; at 100.0 µM 97%
inactive: [1]; at 1.2 µM 10% | [1]; at 3.7 µM 28% | [2]; at 1.2 µM -2% | [2]; at 3.7 µM 26% | [3]; at 1.2 µM -4% | [3]; at 3.7 µM 24% | [3]; at 11.0 µM 63% | [4]; at 1.2 µM 2% | [5]; at 1.2 µM 1% | [5]; at 3.7 µM 39% | [5]; [17] 11% | [6]; at 1.2 µM -18% | [6]; at 3.7 µM 33% | [6]; [17] 7% | [7]; at 1.2 µM -23% | [8]; at 1.2 µM 18% | [8]; at 3.7 µM 36% | [9]; [17] 44% | [9]; at 50.0 µM 58.6% | [10]; at 1.2 µM 4% | [10]; at 3.7 µM 34% | [10]; [17] 37% | [11]; at 1.2 µM -4% | [11]; at 3.7 µM 34% | [12]; at 1.2 µM 18% | [12]; at 3.7 µM 56% | [13]; at 1.2 µM -18% | [13]; at 3.7 µM 24% | [14]; [17] 38% | [15]; at 1.2 µM -3% | [15]; at 3.7 µM 21%

Cc1cccc(C(C)(C)C)c1NC(=O)C(C#N)C1=C(Cl)C(=O)c2ccccc2C1=O (stereo not given)
inactive: [1]; at 1.2 µM 6% | [1]; at 3.7 µM 36% | [1]; at 11.0 µM 52% | [2]; at 1.2 µM -10% | [2]; at 3.7 µM 10% | [2]; at 11.0 µM 21% | [3]; at 1.2 µM 14% | [3]; at 3.7 µM 67% | [4]; at 1.2 µM 19% | [4]; at 3.7 µM 32% | [4]; at 11.0 µM 49% | [5]; at 1.2 µM 4% | [5]; at 3.7 µM 24% | [5]; [17] -1% | [6]; at 1.2 µM 14% | [6]; at 3.7 µM 46% | [6]; [17] -4% | [7]; at 1.2 µM 4% | [7]; at 3.7 µM 16% | [16]; [17] 46% | [9]; [17] 19% | [10]; at 1.2 µM 14% | [10]; at 3.7 µM 11% | [10]; [17] 39% | [11]; at 1.2 µM -21% | [11]; at 3.7 µM 6%
active: [1]; at 33.0 µM 97% | [1]; at 100.0 µM 98% | [2]; at 33.0 µM 98% | [2]; at 100.0 µM 98% | [3]; at 11.0 µM 99% | [3]; at 33.0 µM 99% | [3]; at 100.0 µM 98% | [4]; at 33.0 µM 98% | [4]; at 100.0 µM 97% | [5]; at 11.0 µM 70% | [5]; at 33.0 µM 98% | [5]; [18] 97% | [5]; at 50.0 µM 91% | [5]; at 100.0 µM 96% | [6]; at 11.0 µM 95% | [6]; at 33.0 µM 95% | [6]; [18] 98% | [6]; at 50.0 µM 90.5% | [6]; at 100.0 µM 97% | [7]; at 11.0 µM 76% | [7]; at 33.0 µM 98% | [7]; at 100.0 µM 97% | [16]; [18] 98% | [16]; at 50.0 µM 89.5% | [9]; [18] 97% | [9]; at 50.0 µM 88.7% | [10]; at 11.0 µM 76% | [10]; at 33.0 µM 98% | [10]; [18] 98% | [10]; at 50.0 µM 92.3% | [10]; at 100.0 µM 96% | [11]; at 11.0 µM 74% | [11]; at 33.0 µM 97% | [11]; at 100.0 µM 94%

From PubChem BioAssay (NCI)
